# Screens as filed in PubChem BioAssay.
# This is a sample that favours compounds with a hit; in the whole collection about 3% have one here.
# Insulin prom inh = TRM-6 insulin promoter activity inhibition; TRM-6 cells (human fetal islet line), insulin promoter-eGFP reporter, imaging; reporter expression induced with tamoxifen; inhibition, % at 2 µM; 0.9% of 130,000 active;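 active = inhibition above the mean plus 3 SD, with well images judged a real hit on visual review, cut at about 60% in these data, passing the limit was not always enough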
# sdo1 growth = sdo1-depleted yeast growth rescue; S. cerevisiae sdo1-depleted JHY4D growth rescue, OD600 30 h; active compounds read high; pdr5 snq2 efflux-pump mutant strain; z-score at 10 µM; 0.21% of 140,000 active; AID 817;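 active = z-score above 3 at both the 24 hr and the 30 hr optical density reads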;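 also: z-score against mean and SD of all compound wells on the same plate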
# ROMK primary = modulators of human ROMK potassium channel; Tet-inducible ROMK, thallium flux fluorescence; actives lie on both sides; B-score at 10 µM; 2% of 130,000 active; AID 1918;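 active = signal ratio slope over the read window, or its plate-corrected B-score, at least 3 SD from the plate mean, either direction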;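 also: B-score of the F/F0 ratio slope over 7 to 12 s after thallium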
# Target sequence (P48048 whole entry, looked up): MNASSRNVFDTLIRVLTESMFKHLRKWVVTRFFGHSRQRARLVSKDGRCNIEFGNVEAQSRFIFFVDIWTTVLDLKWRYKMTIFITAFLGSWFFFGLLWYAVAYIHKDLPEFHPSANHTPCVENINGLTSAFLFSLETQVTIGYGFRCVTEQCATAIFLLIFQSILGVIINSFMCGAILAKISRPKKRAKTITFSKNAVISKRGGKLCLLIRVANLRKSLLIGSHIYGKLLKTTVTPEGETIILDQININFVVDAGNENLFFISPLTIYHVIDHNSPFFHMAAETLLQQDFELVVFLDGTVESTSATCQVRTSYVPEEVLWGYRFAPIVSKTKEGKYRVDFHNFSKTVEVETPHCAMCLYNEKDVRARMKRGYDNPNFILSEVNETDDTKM
# Measles CPE = protection of cells from measles virus | Measles virus-infected cells, CPE protection, absorbance | protection (pct of control), % at 4 µM | 1.5% of 140,000 active; in the data active = protection mostly above about 24%, no sharp cut-off; inactive = mostly below about 26%
# Numbers without * were called inactive; i = inactive; nt = no result shown; [ ] = another dose, or the depositor's remark.
SMILES,Insulin prom inh,sdo1 growth,ROMK primary,Measles CPE
O=C(O)CCCN=Cc1c(O)c2ccccc2oc1=O,-58.3,nt,1.37,nt
CCOC(=O)c1c(N2CCCCC2)c2ccccc2[nH]c1=O,65.6*,0.53,-0.458,4.3
O=S(=O)(c1ccc(Cl)cc1)N1CCN(c2ncccn2)CC1,nt,nt,0.991,nt
O=C(Nc1ccc(Oc2nnc(-c3ccccc3)c3ccccc23)cc1)c1ccccc1,13.8,-0.82,nt,14.3
CN(C)c1ccc(C(=O)C(O)c2ccccc2)cc1 (configuration not stated),-2.6,1.31,0.00681,19.2
O=C(O)c1ccc(CNC(=O)c2ccc(C(F)(F)F)cc2)cc1,72.7*,nt,0.34,nt
Cc1ccc(S(=O)(=O)C2(C(=O)NCc3ccc4c(c3)OCO4)CC2)cc1,nt,0.16,nt,16.6
Cc1cccc(N2CCN(C(=O)C(C)C)CC2)c1C,78.6*,-1.73,nt,17.9
Cc1cccc(C2=NNC(=O)C(c3ccc(Cl)cc3)C2)c1 (configuration not stated),100.0*,nt,-1.53,nt
COc1cccc(C2NC(C)(C(=O)O)C3C(=O)N(C(C)C)C(=O)C23)c1O (configuration not stated),nt,2.04,nt,29.4*
CCCN1C(=O)/C(=C\C=C2/Sc3ccccc3N2CC)SC1=S,-387.8,nt,0.99,nt
COc1ccc(CC(=O)NNc2ncnc3c2cnn3-c2ccc(C)cc2)cc1OC,2.9,0.36,0.848,2.2
CCCCCn1nc(C(=O)OCC(=O)c2c(N)n(C)c(=O)n(C)c2=O)c2ccccc2c1=O,71.4*,nt,0.31,nt
COc1ccc2c(C)cc(Sc3nnnn3-c3ccccc3)nc2c1,nt,-1.17,nt,53.4*
COc1cc(/C=N/Nc2nc(C)cc(=O)[nH]2)ccc1OC(=O)c1cccnc1,6.7,nt,-0.0291,nt
CCNc1nc(Oc2ccc(=O)[nH]n2)nc(N2CCOCC2)n1,75.0*,0.16,1.62,15.8
O=C1c2[nH]nc(-c3ccccc3O)c2C(c2ccc(F)cc2)N1CC1CCCO1 (configuration not stated),nt,-0.31,-1.3,2.9
O=C(O)C1CCCN(S(=O)(=O)c2ccc3c(c2)OCCO3)C1 (configuration not stated),0.0,nt,-0.324,nt
CCCCCNc1c(C(=O)OCC)c(=O)[nH]c2ccccc12,-7.1,-0.17,nt,35.6*
O=C(/C=C/c1ccc([N+](=O)[O-])cc1)Nc1cccnc1,-9.8,0.57,nt,2.1
NS(=O)(=O)c1ccc(CCNC(=O)CSc2nc3ccccc3c(=O)n2CCC(=O)N2CCCCC2)cc1,21.4,nt,0.000822,nt
COC(=O)C1C(=O)C2=C(CC1C)NC(C)=C(C(=O)OCc1ccc(OC)cc1)C2c1ccc(C)o1 (configuration not stated),-205.0,0.4,nt,8.2
O=C(CN1N=C(c2ccc(Cl)cc2)CCC1=O)NCCN1CCc2ccccc2C1,-80.7,1.14,-1.93,10.5
CCOC(=O)C1=NOC(COc2ccccc2C=O)C1 (configuration not stated),31.7,nt,0.00175,nt
Cc1ccc(NS(=O)(=O)c2ccc(CCC(=O)NCCCOC(C)C)cc2)cc1,-66.7,-0.01,-0.93,24.7*
SMILES,Insulin prom inh,sdo1 growth,ROMK primary,Measles CPE
CC(C)c1nc2sc3c(=S)nc[nH]c3c2c2c1CCC2,nt,nt,5.21*,nt
O=C(CSc1nc2ccccc2[nH]1)Nc1c(F)cccc1F,88.6*,-0.27,nt,7.5
CC(C)CC(c1nnnn1Cc1ccc(F)cc1)N1CCC(C(N)=O)CC1 (configuration not stated),20.0,nt,0.774,nt
Cc1cc(C(=O)CCl)c(C)n1-c1cccc([N+](=O)[O-])c1,nt,nt,0.763,nt
CCN(CC)S(=O)(=O)c1ccc(N=NC2=C(O)CC(C)(C)CC2=O)cc1,16.0,-0.57,nt,26.8
Cc1cc(Cl)ccc1NC(=S)NCCN1CCOCC1,32.4,0.78,nt,5.4
N/C(=N\c1nc2c(c(=O)[nH]1)CCC2)Nc1ccccc1,20.0,-0.19,nt,48.2*
Cc1cc(C)n2nc(N)c(N=Nc3cccc(Cl)c3)c2n1,61.5*,-0.64,-0.226,4.1
CCCCC1CC(CSC(=N)N)OC1=O (configuration not stated),48.6,-0.03,nt,4.3
Cc1cc(C(=O)Nc2sc3c(c2C#N)CCCC3)no1,nt,-2,3.65*,1.1
Cc1c(C#N)c(O)n(C)c(=O)c1N=Nc1ccc(S(N)(=O)=O)cc1,65.0*,nt,0.771,nt
Cc1ccc(-c2nc(CSCC(=O)N3CCCC3)c(C)o2)cc1,-14.3,0.55,0.0197,16.8
O=C(/C=C/c1ccc(Cl)c([N+](=O)[O-])c1)Nc1cccnc1,8.7,0.04,nt,44.3*
N=C1C(c2nc3ccccc3s2)=C(O)CN1C1CCCCC1,nt,nt,0.173,nt
O=C(NC(=S)Nc1ccccc1)c1csnn1,20.6,0.84,nt,2.4
CCc1ccc(OCC(=O)NC(NC(=S)Nc2ccccc2OC)C(Cl)(Cl)Cl)cc1 (configuration not stated),nt,-0.98,nt,42.9*
CC(=O)Nc1ccc(C(=O)CSc2nccc(=O)[nH]2)cc1,nt,nt,-0.329,nt
COc1ccc(CCC(=O)N2CCc3ccccc32)cc1,-366.7,-0.98,nt,2.8
CCCCCCCCCSc1n[nH]c(N)n1,0.0,-1.28,nt,59.9*
N#Cc1c(NC(=O)CSc2ccccn2)oc(-c2ccccc2)c1-c1ccccc1,26.9,-1.39,-0.953,32.8*
Cc1ccccc1OCc1nnc(SCC(=O)Nc2ccc(N3CCOCC3)c(Cl)c2)n1C,nt,-1.11,-1.03,27.1
O=C(c1cccs1)N1CCC(c2ccccc2)C1 (configuration not stated),78.8*,-0.66,nt,6.1
S=C(Nc1ccc(Nc2ccccc2)cc1)N1CCN(c2ncccn2)CC1,nt,nt,0.939,nt
O=C(c1ccccc1)c1c[nH]c(C(=O)NCCCn2ccnc2)c1,nt,0.67,nt,6.7
CCOCCCNC(=O)c1ccccc1OC1CCN(S(C)(=O)=O)CC1,nt,nt,0.703,nt
SMILES,Insulin prom inh,sdo1 growth,ROMK primary,Measles CPE
COc1cc(NC(=S)NCCC(c2ccccc2)c2ccccc2)c(OC)cc1Cl,52.9,-1.22,-0.199,38.0*
CCc1nc(NC(C)C)c2oc3ccccc3c2n1,88.9*,0.04[13.4 µM],-0.465,27.4
O=C(NCc1ccco1)c1ccccc1-c1ccc(C(F)(F)F)cc1,-28.9,-1.1,nt,6.6
O=C(CCCC(=O)NCc1ccc(F)cc1)NCc1ccc(F)cc1,nt,nt,-0.542,nt
O=C1COc2ccc(C(=O)c3ccccc3C(=O)NCc3ccccc3)cc2N1,nt,1.63,0.0476,22.0*
COC(=O)C(C)Oc1ccc(=O)[nH]n1 (configuration not stated),58.8,0.71,0.011,18.8
C=CCn1c(-c2cccs2)nc2ccccc21,80.0*,-0.28,nt,31.1
COc1cccc(N=Nc2c(=O)[nH]n3c(C)cc(C)nc23)c1,53.1,0.63,nt,15.8
Cc1nnc(N2C(=O)c3cccc4cccc(c34)C2=O)s1,9.4,0.21,-0.361,27.3
Cc1cccc(C(=O)Nc2ccccc2SCC2CSc3nc4ccccc4c(=O)n32)c1 (configuration not stated),0.0,-0.51,nt,25.4*
O=C(Nc1ccc(OC(F)F)c(Cl)c1)Nc1ccc2c(c1)OCO2,i,-1.39,nt,41.4*
CCCOC(=O)c1c(NC(=O)C2C3C=CC(C3)C2C(=O)O)sc2c1CCC(C)C2 (configuration not stated),nt,nt,3.46*,nt
CCOc1cccc(C(=O)Nc2ccc3oc(Cc4ccc(Cl)cc4)nc3c2)c1,-56.5,-1.96,nt,33.1*
